The whole screen tested about 1,400 compounds, of which about 380 (27%) were called active. The list shows a part of the results. A number with no mark means an inactive call.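 The calls were made as follows: active = mean inhibition above 50% across duplicate retests at 10 µM; inactive = the rest.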
Test: yeast NALP1 reporter signal suppression – S. cerevisiae, luminescence, single concentration, NALP1 inhibitor project, confirmation (AID 488841);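 also: plate controls were DMSO in galactose medium for no effect and cells in plain SD medium for full effect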
Settings: S. cerevisiae NALP1/ASC/Caspase-1 reporter, beta-gal luminescence; at 10 µM; active compounds read high

Row | SMILES | inhibition
1 | Cc1ccc(Nc2nnc(SCC(=O)Nc3ccc(S(=O)(=O)N4CCOCC4)cc3)s2)cc1 | 18.2%
2 | O=C1CCCc2ccccc2N1Cc1ccc(Cl)cc1Cl | 28.2%
3 | CCOc1ccc(/C=C/C(=O)c2ccccc2)cc1OC | 53.2% (active)
4 | CCC(C)NC(=O)c1cc2cc3ccc(OC)cc3nc2s1 (centres undefined) | 54.9% (active)
5 | CC(OC(=O)CC(NC(=O)c1ccccc1Cl)c1ccccc1)C(=O)Nc1cccc(Cl)c1Cl (centres undefined) | 29.8%
6 | S=C(NCCc1ccccc1)Nc1ccc(Br)cc1 | 70.2% (active)
7 | Cc1ccc(C(=O)/C=C\C(=O)c2ccc(C)cc2)cc1 | 51.1% (active)
8 | Cc1ccc2c(c1)c1c3n2CCCNC3CCC1 (centres undefined) | 43.8%
9 | CCOc1ccc(C(=O)Nc2ccc(-c3nc4ccccc4[nH]3)cc2)cc1[N+](=O)[O-] | 26.6%
10 | NC(=O)C1(N2CCCCC2)CCN(Cc2nc(-c3cccs3)no2)CC1 | 37.5%
11 | CN1CCC(Oc2ccc(Sc3ccccc3)cc2)CC1 | 40.1%
12 | Oc1c(Cl)cc(Cl)c2c1NCCC2 | 41.9%
13 | Cc1cc(C)cc(N2C(=O)CC(Sc3ncn[nH]3)C2=O)c1 (centres undefined) | 62.3% (active)
14 | CC[n+]1c(/C=C2\Sc3ccccc3N2C)ccc2cccc(C)c21 | 96.8% (active)
15 | CCOC(=O)c1[nH]c2ccc(Br)cc2c1NC(=O)CCN1CCC(C)CC1 | 32.4%
16 | Cc1ccc(C(=O)c2no[n+]([O-])c2C(=O)c2ccc(C)cc2)cc1 | 58.2% (active)
17 | COC(=O)c1ccc(NC(=O)CN2C(=O)CNC2=O)cc1 | 32.5%
18 | CCOC(=O)C1=Nc2ccccc2C1=[N+]=[N-] | 37.8%
19 | O=S(=O)(CC(CN1CCCCC1)N1CCCCC1)c1ccc2ccccc2c1 (centres undefined) | 39.3%
20 | COc1ccc(NCc2ccc([N+](=O)[O-])s2)c(OC)c1 | 49.1%
21 | CS(=O)(=O)c1nc(-c2ccco2)cc(C(F)(F)F)n1 | 81.3% (active)
22 | CC(=O)/C=C/n1c(=S)oc2ccccc21 | 6.85%
23 | O=C1c2ccccc2C(=O)c2cc(NC(=O)C3CC3)ccc21 | 44%
24 | CCSc1ncc(/C=N/Nc2ccccc2)n1C | 68.9% (active)
25 | CC(=O)N1N=C(c2ccc3ccccc3c2)OC1(C)C | 77.3% (active)

Row | SMILES | inhibition
26 | Cc1cc(C(=O)COC(=O)c2ccc[nH]c2=O)c(C)n1-c1ccc(F)cc1 | 39%
27 | O=C(COC(=O)/C=C/c1cccs1)Nc1nc(-c2ccccc2)cs1 | 13.8%
28 | COCCN=C1Sc2nc3ccc(C)cc3cc2CN1Cc1ccco1 | 45.9%
29 | Cn1cc(S(=O)(=O)N2CCN(c3cccc(C(F)(F)F)c3)CC2)c(=O)n(C)c1=O | 7.85%
30 | CC(=O)c1c(C)oc2c1C(=O)c1ccccc1C2=O | 35.8%
31 | COc1ccc(S(=O)(=O)N2CCOC2CNC(=O)C(=O)NCCCN2CCOCC2)cc1C (centres undefined) | 36.4%
32 | CCOCC(O)CNC(=O)c1ccc(OC2CCN(C(=O)c3cccnc3)CC2)cc1 (centres undefined) | 29.6%
33 | CCOC(=O)N/N=C/c1ccc(N(CC)CC)cc1O | 52.4% (active)
34 | O=C(Cc1ccc(Cl)cc1)Oc1cccc2cccnc12 | 27.7%
35 | CN(C)S(=O)(=O)c1cccc2c1C(=O)c1ccccc1C2=O | 39.2%
36 | Cc1c([N+](=O)[O-])c(C(=O)Nc2ccc3c(c2)OCCO3)nn1C | 27.4%
37 | CN1c2ccccc2-c2nc3ccccc3n2C1c1cccs1 (centres undefined) | 26.3%
38 | Clc1ccc2c(N/N=C/c3ccc(Br)cc3)ccnc2c1 | 47.6%
39 | CCCCNCCOCCOc1ccc(Cl)cc1Br | 48%
40 | COc1ccc(C(=O)O/N=C(\N)Cc2ccc(Cl)cc2Cl)cc1OC | 40.5%
41 | O=C(CN1C(=O)C2C3C=CC(C3)C2C1=O)NCCc1ccccc1 (centres undefined) | 24.9%
42 | Brc1cccc(OCCN2CCCCC2)c1 | 44.9%
43 | CCOC(=O)/C(=C/c1ccc(OC(=O)c2ccccc2)cc1)C(C)=O | 55.4% (active)
44 | COc1ccc(S(=O)(=O)N(CC(=O)N2CCOCC2)Cc2ccccc2)cc1C | 22.4%
45 | COC(=O)c1c(NC(NC(=O)C(C)C)C(Cl)(Cl)Cl)sc2c1CCC2 (centres undefined) | 21%
46 | COC1=C(Nc2ccc(O)cc2)C(=O)c2ccccc2C1=O | 32.3%
47 | Cc1nc(C)c(/C(O)=C/c2nc3ccccc3oc2=O)s1 | 44.5%
48 | CCC(=O)N1CCc2cc(S(=O)(=O)N3CCc4ccccc43)ccc21 | 10.5%
49 | C/C(=N\NC(=O)Cc1csc(N2CCOCC2)n1)c1ccccc1 | 24.6%
50 | O=C1c2ccccc2C(O)N1c1cccnc1 (centres undefined) | 27.9%

Row | SMILES | inhibition
51 | CCN(CC)c1ccc(/C=C2/SC(=O)N(C(C)C)C2=O)o1 | 65.5% (active)
52 | O=C1S/C(=C\c2ccc(N3CCOCC3)o2)C(=O)N1c1ccccc1 | 45.5%
53 | COC(=O)COc1ccc(S(=O)(=O)NCCC2=CCCCC2)cc1Cl | 28.2%
54 | c1ccc(CCNc2nc(-c3cccnc3)cs2)cc1 | 32.7%
55 | COc1ccccc1C(C[N+](=O)[O-])c1c(N)n(C)c(=O)n(C)c1=O (centres undefined) | 93.7% (active)
56 | C=C(C)C(=O)Nc1cccc(C(C)=O)c1 | 10.3%
57 | O=C(Nc1ccc(Cl)cc1)C1=Cc2ccccc2OC1 | 48.8%
58 | CCOc1ccccc1C(=O)Nc1cnn(Cc2ccc(F)cc2)c1 | 57.7% (active)
59 | O=C(CSCc1ccc(F)cc1)NCc1ccco1 | 35.4%
60 | COc1ccccc1NC(=O)CCN1CCN(Cc2ccccc2)CC1 | 44.5%
61 | Cc1cccc(/C=C/C(=O)c2ccc(NC3=NCCCS3)cc2)c1 | 62% (active)
62 | CCCCCCCCCCCCCCCC[n+]1cccc2ccccc21 | 95% (active)
63 | Cc1ccc(N/C=C/C(=O)C(C)(C)C)c(O)c1 | 31.6%
64 | O=C(Nc1ccc(-c2nc3ccccc3s2)cc1)C1=COCCO1 | 25.9%
65 | O=C1c2ccccc2C(=O)c2c1ncn2-c1ccccc1 | 24.1%
66 | COc1ccccc1OCC(=O)NCCSCc1ccc(Cl)cc1 | 56.6% (active)
67 | CC1(C)NC(=O)N(CCCCOc2ccc3ccccc3c2Cl)C1=O | 38.6%
68 | COc1ccc(CCNC(=O)c2sc3cc(C)ccc3c2Cl)cc1 | 35.8%
69 | CCCCNc1nc2ccccc2[nH]1 | 20.4%
70 | Cc1nc2cc(C(=O)NCc3ccc4c(c3)OCO4)ccc2n1-c1ccc(Br)cc1 | 43.1%
71 | COc1ccc(N2CCN(CCNC(=O)Nc3ccc(Cl)cc3)CC2)cc1 | 22.3%
72 | COc1ccc(CCNC(=O)CN2CCC(C)CC2)cc1OC | 22.5%
73 | CCCCNCCOCCOc1ccccc1-c1ccccc1 | 44%
74 | Cc1cc(Cl)c(OCCCn2ccnc2)c(Br)c1 | 38.1%
75 | CCn1nc(C)cc1Nc1ccccc1 | 22.3%

Row | SMILES | inhibition
76 | Cc1cccc(/C(N)=N/OC(=O)c2cccc3ccccc23)c1 | 28.9%
77 | CSc1ccc(C(=O)C2CCCN(C(=O)c3ccc4c(c3)no[n+]4[O-])C2)cc1 (centres undefined) | 18.6%
78 | COc1ccc(C2=NN3C(=O)c4c(ccc(OC)c4OC)C3C2)cc1 (centres undefined) | 37.6%
79 | O=C(/C=C/c1cccc([N+](=O)[O-])c1)c1ccco1 | 38.9%
80 | C=C(C)COc1ccc2c(CC)cc(=O)oc2c1C | 63.1% (active)
81 | CCSc1nnc(NC(=O)c2ccc(C)o2)s1 | 54.3% (active)
82 | O=CC1=C(c2ccccc2)Oc2ccccc2O1 | 94.8% (active)
83 | CN(C)CCCN(C(=O)c1sc2ccccc2c1Cl)c1nc2ccc(F)cc2s1 | 45.3%
84 | COc1cc(S(=O)(=O)NCc2cccnc2)ccc1F | 27.6%
85 | Cc1noc(C)c1S(=O)(=O)N1CCC(C(=O)N2CCC(N3CCCCC3)CC2)CC1 | 22.1%
86 | CC(=O)C1=C(O)C(=O)N(CCC(=O)O)C1c1ccc(Cl)cc1Cl (centres undefined) | 24.1%
87 | Cc1ccccc1Nc1cc(C)c2c(O)cccc2n1 | 65.8% (active)
88 | Cc1cccc(NC(=O)c2ccc(C3SCC(=O)N3CCc3ccccc3)cc2)c1C (centres undefined) | 48.8%
89 | Cc1nc(-c2ccccc2)cn2c1nc1ccccc12 | 49%
90 | CC(C)(C)OC(=O)NCCCCCc1nnc(SCc2ccccc2)o1 | 56.6% (active)
91 | CCOC(=O)c1nc(C)sc1-c1ccnn1S(=O)(=O)c1ccc(C)cc1 | 29.4%
92 | CN(C)CCNC=C(C(=O)Nc1ccc(Cl)cc1Cl)C(=O)Nc1ccc(Cl)cc1Cl | 38.9%
93 | CCOC(=O)c1c(NC2OC(=O)c3c2ccc(OC)c3OC)sc(C(=O)OC(C)(C)C)c1C (centres undefined) | 57.5% (active)
94 | COn1c2c(c3c4nonc4ccc31)CCCC2 | 30.4%
95 | OC(CN1CCN(Cc2ccccc2)CC1)Cn1c2ccccc2c2ccccc21 (centres undefined) | 63.1% (active)
96 | Cc1cc(C(C)(C)C)cc(S(=O)(=O)Nc2ccc(O)c(C(=O)O)c2)c1C | 24.9%
97 | COc1ccc2cc(C(C)c3nc4ccccc4c(=O)n3N)ccc2c1 (centres undefined) | 53.1% (active)
98 | C#C[C@]1(O)CC[C@H]2[C@@H]3CCC4=C(CCC(=O)C4)[C@H]3CC[C@@]21C | 59.2% (active)
99 | Cn1nc(NC(=O)C(C)(C)C)c2c(F)cccc21 | 8.45%

Reference: PubChem BioAssay AID488841 (Sanford-Burnham Center for Chemical Genomics, 2010)
